For three molecules, potency estimated from few doses results are on record in article PMC11062922 (Nature Chemical Biology, 2023).

SMILES strings stand for the structures. Where two headings read alike, the source gives them in different places.

Common to all, as to set-up: species or system human, MV4-11 + K-562 + COLO205 + SK-N-BE2 + OVCAR-8
The subject of test [1] is ADRBK1. The note with it: read-out: apparent Kd, n = 1.
The subject of test [2] is AKT3. Conditions: read-out: apparent Kd; compound concentrations: 100 nM and 1000 nM (sheet 'Samples'), CATDS: 1.9200970976664199E-2; n = 1.
The subject of test [3] is CDC42BPA. The note with it: read-out: apparent Kd; compound concentrations: 100 nM and 1000 nM (sheet 'Samples'), CATDS: 2.9889506530370698E-2; n = 1.
Test [4] deals with CDC42BPB. The note with it: read-out: apparent Kd; compound concentrations: 100 nM and 1000 nM (sheet 'Samples'), CATDS: 7.2209321727509101E-2; n = 1.
The subject of test [5] is CDC42BPG. Conditions: read-out: apparent Kd; compound concentrations: 100 nM and 1000 nM (sheet 'Samples'), CATDS: 5.7260921277851103E-2; n = 1.
Test [6] relates to CDKL5. Conditions: read-out: apparent Kd; compound concentrations: 100 nM and 1000 nM (sheet 'Samples'), CATDS: 3.0884187274208798E-2; n = 1.
Test [7] deals with CHEK1. The note with it: read-out: apparent Kd; compound concentrations: 100 nM and 1000 nM (sheet 'Samples'), CATDS: 4.9980963828105997E-2; n = 1.
The subject of test [8] is JAK2. Conditions: read-out: apparent Kd; compound concentrations: 100 nM and 1000 nM (sheet 'Samples'), CATDS: 2.4440515668024899E-2; n = 1.
Test [9] deals with NUAK1. Conditions: read-out: apparent Kd; compound concentrations: 100 nM and 1000 nM (sheet 'Samples'), CATDS: 4.1044446827870798E-2; n = 1.
Test [10] has as its system NUAK2. The note with it: read-out: apparent Kd; compound concentrations: 100 nM and 1000 nM (sheet 'Samples'), CATDS: 3.8421609760156301E-2; n = 1.
Test [11] concerns PKN1. The note with it: read-out: apparent Kd; compound concentrations: 100 nM and 1000 nM (sheet 'Samples'), CATDS: 3.7942588141146198E-2; n = 1.
The subject of test [12] is PKN2. Conditions: read-out: apparent Kd; compound concentrations: 100 nM and 1000 nM (sheet 'Samples'), CATDS: 2.7249776498222002E-2; n = 1.
The test system of test [13] is PKN3. The note with it: read-out: apparent Kd, compound concentrations: 100 nM and 1000 nM (sheet 'Samples'), n = 1.
Test [14] has as its system PRKAA1. The note with it: read-out: apparent Kd; compound concentrations: 100 nM and 1000 nM (sheet 'Samples'), CATDS: 2.2574550296483802E-2; n = 1.
For test [15], the system named is PRKAA2. Conditions: read-out: apparent Kd; compound concentrations: 100 nM and 1000 nM (sheet 'Samples'), CATDS: 1.9838935716802002E-2; n = 1.
Test [16] concerns PRKACA. The note with it: read-out: apparent Kd; compound concentrations: 100 nM and 1000 nM (sheet 'Samples'), CATDS: 9.6222688341774595E-2; n = 1.
Test [17] deals with PRKACB. The note with it: read-out: apparent Kd; compound concentrations: 100 nM and 1000 nM (sheet 'Samples'), CATDS: 7.2959241198541205E-2; n = 1.
Test [18] deals with PRKAG1. The note with it: read-out: apparent Kd; compound concentrations: 100 nM and 1000 nM (sheet 'Samples'), CATDS: 2.1564965270821398E-2; n = 1.
Test [19] deals with PRKAG2. Conditions: read-out: apparent Kd; compound concentrations: 100 nM and 1000 nM (sheet 'Samples'), CATDS: 2.8394039575996899E-2; n = 1.
Test [20] deals with PRKCA. The note with it: read-out: apparent Kd; compound concentrations: 100 nM and 1000 nM (sheet 'Samples'), CATDS: 4.1441031849898502E-2; n = 1.
Test [21] concerns PRKCB. Conditions: read-out: apparent Kd; compound concentrations: 100 nM and 1000 nM (sheet 'Samples'), CATDS: 3.5643049371418899E-2; n = 1.
In test [22] the test system is PRKCD. The note with it: read-out: apparent Kd; compound concentrations: 100 nM and 1000 nM (sheet 'Samples'), CATDS: 5.5614379812914103E-2; n = 1.
Test [23] has as its system PRKCQ. Conditions: read-out: apparent Kd; compound concentrations: 100 nM and 1000 nM (sheet 'Samples'), CATDS: 6.3184001345655702E-2; n = 1.
For test [24], the system named is PRKD2. Conditions: read-out: apparent Kd; compound concentrations: 100 nM and 1000 nM (sheet 'Samples'), CATDS: 1.9916010120102301E-2; n = 1.
Test [25] deals with PRKG1. Conditions: read-out: apparent Kd; compound concentrations: 100 nM and 1000 nM (sheet 'Samples'), CATDS: 8.1540237220624201E-2; n = 1.
Test [26] relates to PRKX. The note with it: read-out: apparent Kd; compound concentrations: 100 nM and 1000 nM (sheet 'Samples'), CATDS: 3.8731961225305901E-2; n = 1.
Test [27] concerns ROCK1. The note with it: read-out: apparent Kd; compound concentrations: 100 nM and 1000 nM (sheet 'Samples'), CATDS: 7.2769225266658799E-2; n = 1.
The subject of test [28] is ROCK2. The note with it: read-out: apparent Kd; compound concentrations: 100 nM and 1000 nM (sheet 'Samples'), CATDS: 5.7736516058252897E-2; n = 1.
Test [29] deals with RPS6KA5. The note with it: read-out: apparent Kd; compound concentrations: 100 nM and 1000 nM (sheet 'Samples'), CATDS: 2.03243213098795E-2; n = 1.
Test [30] deals with RPS6KB1. Conditions: read-out: apparent Kd; compound concentrations: 100 nM and 1000 nM (sheet 'Samples'), CATDS: 4.2911282581945501E-2; n = 1.
Test [31] concerns CDK6. Conditions: read-out: apparent Kd; compound concentrations: 100 nM and 1000 nM (sheet 'Samples'), CATDS: 8.6240814727830004E-2; n = 1.
Test [32] deals with CSNK1D. The note with it: read-out: apparent Kd; compound concentrations: 100 nM and 1000 nM (sheet 'Samples'), CATDS: 0.10143186295273; n = 1.
For test [33], the system named is CSNK1E. Conditions: read-out: apparent Kd; compound concentrations: 100 nM and 1000 nM (sheet 'Samples'), CATDS: 9.8095690794025595E-2; n = 1.
The subject of test [34] is MAPK14. Conditions: read-out: apparent Kd; compound concentrations: 100 nM and 1000 nM (sheet 'Samples'), CATDS: 0.129413599974984; n = 1.
Test [35] concerns RIPK2. Conditions: read-out: apparent Kd; compound concentrations: 100 nM and 1000 nM (sheet 'Samples'), CATDS: 0.18182932832718701; n = 1.
Test [36] has as its system TESK2. Conditions: read-out: apparent Kd; compound concentrations: 100 nM and 1000 nM (sheet 'Samples'), CATDS: 8.5548681543300906E-2; n = 1.
The subject of test [37] is TNIK. The note with it: read-out: apparent Kd; compound concentrations: 100 nM and 1000 nM (sheet 'Samples'), CATDS: 8.6694751539446793E-2; n = 1.
Test [38] relates to AKT2. Conditions: read-out: apparent Kd; compound concentrations:100 nM and 1000 nM (sheet 'Samples'); n = 1.
The test system of test [39] is MAP2K5. The note with it: read-out: apparent Kd; compound concentrations:100 nM and 1000 nM (sheet 'Samples'); n = 1.
In test [40] the test system is RIOK2. Conditions: read-out: apparent Kd; compound concentrations:100 nM and 1000 nM (sheet 'Samples'); n = 1.
For test [41], the system named is RIPK3. The note with it: read-out: apparent Kd; compound concentrations:100 nM and 1000 nM (sheet 'Samples'); n = 1.

As to `COc1ccc(O)c(C(=O)c2ccc(C(=O)N[C@@H]3CCCNC[C@H]3NC(=O)c3ccncc3)cc2)c1F.Cl` [RO4367842-001], the potency estimated from few doses in [1] (compound concentrations: 100 nM and 1000 nM (sheet 'Samples'), CATDS: 2.1593661333857501E-2) is 587 nM; in test [2], 1460 nM; in test [3], 129 nM; in [4] it was 17.2 nM; in [5], 25.7 nM; in test [6], 115 nM. The potency estimated from few doses in test [7] was 33.5 nM; in test [8] it was 294 nM; in [9] it was 51.7 nM; in test [10], 60.9 nM; in test [11], 62.9 nM; in test [12], 182 nM. For the same molecule, the potency estimated from few doses in test [13] (CATDS: 1.9288035237500001E-2) is 1400 nM; in [14], 448 nM; in test [15] it was 1090 nM; in test [16] it was 11.1 nM; in test [17], 17 nM; in test [18], 592 nM. The potency estimated from few doses in [19] is 155 nM; in test [20], 50.5 nM; in [21] it was 74.4 nM; in test [22], 27.2 nM; in test [23], 21.6 nM; in test [24] it was 1050 nM. In addition, the potency estimated from few doses in [25] is 14.2 nM; in [26], 59.6 nM; in test [27] it was 17 nM; in test [28] it was 25.4 nM; in [29], 897 nM; in test [30] it was 46.5 nM.
For the molecule `CCc1nc(-c2cccc(C)c2)c(-c2ccncc2)s1` [TPKI-106], the potency estimated from few doses was 1680 nM in test [1] (compound concentrations: 100 nM and 1000 nM (sheet 'Samples'), CATDS: 9.0460214145081597E-2); 1950 nM in test [31]; 1230 nM in test [32]; 1340 nM in test [33]; 691 nM in [34]; 57.5 nM in [13] (CATDS: 0.541648596841942). Also, the potency estimated from few doses was 349 nM in test [35], 2000 nM in [36] and 1910 nM in test [37].
Take `O=C(O)C(F)(F)F.O=C(O[C@H]1CN[C@H](C#Cc2cc3ncnc(Nc4ccc(Cc5ccccc5)cc4)c3s2)C1)N1CCOCC1` [GSK238583A]: the potency estimated from few doses in test [1] (compound concentrations:100 nM and 1000 nM (sheet 'Samples')) was 1670 nM; in test [38], 1770 nM; in test [39], 646 nM; in [40] it was 2420 nM; in [41] it was 2260 nM.
